Data: PubChem BioAssay AID1159580 (chemical genetic matrix, 2015)
Where “and” joins values, the source holds several entries; their conditions need not be identical. Equal values may be shown once. Hit rate of the full screen: of about 5,500 compounds, about 2,000 (36%) were called active. About 18% were inconclusive and are not listed. No stated cut-off is given here; in the data, active means normalized growth mostly below about 0.91 (no sharp cut-off); inconclusive means no clear call, values can overlap the other calls; inactive means mostly above about 0.92. This is one part of the list.

Assay: chemical genetic growth profiling, strain panel (AID 1159580);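 further: tested at 20 µM; growth read once vehicle control cultures reached saturation at 30 °C; 1 = growth at the plate median or of vehicle wells; lower values mean less growth of the strain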
Conditions: S. cerevisiae deletion strains, growth OD

Measured: normalized growth

CC(N)CCCC(C)(C)O (centres undefined)
inactive: locus YAL013W, strain DEP1, active compounds read low 0.998 | locus YAL021C, strain ccr4, active compounds read low 0.973 | locus YAL026C, strain drs2, active compounds read low 0.993 | locus YAL030W, strain snc1, active compounds read low 0.989 | locus YBL061C, strain skt5, active compounds read low 0.98 | locus YBR009C, strain hhf1, active compounds read low 1.01 | locus YBR021W, strain FUR4, active compounds read low 1.02 | locus YBR023C, strain chs3, active compounds read low 0.98 | locus YBR171W, strain sec66, active compounds read low 0.964 | locus YBR229C, strain ROT2, active compounds read low 1.01 | locus YBR231C, strain swc5, active compounds read low 0.976 | locus YBR279W, strain paf1, active compounds read low 0.984 | locus YCL011C, strain gbp2, active compounds read low 0.969 | locus YCL016C, strain dcc1, active compounds read low 0.989 | locus YCL029C, strain bik1, active compounds read low 1 | locus YCL061C, strain MRC1, active compounds read low 0.971 | locus YCL069W, strain vba3, active compounds read low 0.979 | locus YCR088W, strain abp1, active compounds read low 0.973 | locus YDL005C, strain med2, active compounds read low 0.983 | locus YDL035C, strain GPR1, active compounds read low 1.02 | locus YDL040C, strain nat1, active compounds read low 0.984 | locus YDL074C, strain BRE1, active compounds read low 0.979 | locus YDL101C, strain DUN1, active compounds read low 0.994 | locus YDL134C, strain PPH21, active compounds read low 1.02 | locus YDL185W, strain tfp1, active compounds read low 1.01 | locus YDL192W, strain arf1, active compounds read low 1.01 | locus YDR001C, strain nth1, active compounds read low 0.973 | locus YDR069C, strain doa4, active compounds read low 0.981 | locus YDR101C, strain arx1, active compounds read low 0.976 | locus YDR137W, strain rgp1, active compounds read low 1.01 | locus YDR159W, strain sac3, active compounds read low 0.975 | locus YDR162C, strain NBP2, active compounds read low 1.01 | locus YDR195W, strain ref2 0.904 | locus YDR297W, strain sur2, active compounds read low 0.975 | locus YDR318W, strain mcm21, active compounds read low 1.01 | locus YDR334W, strain swr1, active compounds read low 0.93 | locus YDR335W, strain msn5, active compounds read low 0.985 | locus YDR388W, active compounds read low 1.01 | locus YDR392W, strain spt3, active compounds read low 0.905 | locus YDR502C, strain sam2, active compounds read low 0.996 | locus YEL003W, strain gim4, active compounds read low 0.97 | locus YEL037C, strain rad23, active compounds read low 0.977 | locus YEL061C, strain CIN8 (second series), active compounds read low 0.977 | locus YEL061C, strain CIN8, active compounds read low 0.994 | locus YER015W, strain faa2, active compounds read low 0.982 | locus YER016W, strain bim1, active compounds read low 0.98 | locus YER110C, active compounds read low 1.02 | locus YER111C, strain swi4, active compounds read low 0.987 | locus YER155C, strain BEM2 (second series), active compounds read low 0.972 | locus YER155C, strain BEM2, active compounds read low 1 | locus YER167W, strain BCK2, active compounds read low 1.01 | locus YFR010W, strain ubp6, active compounds read low 0.978 | locus YGL078C, strain dbp3, active compounds read low 1.01 | locus YGL086W, strain mad1, active compounds read low 0.998 | locus YGL167C, strain pmr1, active compounds read low 0.979 | locus YGL173C, strain kem1, active compounds read low 0.983 | locus YGL227W, strain vid30, active compounds read low 0.981 | locus YGL240W, strain doc1, active compounds read low 0.979 | locus YGL248W, strain PDE1, active compounds read low 1 | locus YGL253W, strain hxk2, active compounds read low 0.977 | locus YGR135W, strain pre9, active compounds read low 1.04 | locus YGR229C, strain SMI1, active compounds read low 0.99 | locus YGR252W, strain gcn5, active compounds read low 1.01 | locus YHR013C, strain ard1, active compounds read low 0.959 | locus YHR027C, strain rpn1, active compounds read low 0.969 | locus YHR030C, strain SLT2, active compounds read low 1.01 and 1.08 | locus YHR079C, strain IRE1 (second series), active compounds read low 1.01 | locus YHR079C, strain IRE1, active compounds read low 1.08 | locus YHR094C, strain hxt1, active compounds read low 1 | locus YHR129C, strain ARP1, active compounds read low 1.01 | locus YHR142W, strain chs7, active compounds read low 0.954 | locus YHR200W, strain rpn10, active compounds read low 1.01 | locus YIL066C, strain RNR3, active compounds read low 0.998 | locus YIL073C, strain SPO22, active compounds read low 1.05 | locus YIL125W, strain kgd1, active compounds read low 1 | locus YIR030C, strain dcg1, active compounds read low 1.01 | locus YJL092W, strain hpr5, active compounds read low 0.966 | locus YJL095W, strain BCK1 (second series), active compounds read low 0.977 | locus YJL095W, strain BCK1, active compounds read low 0.972 and 1.1 | locus YJL115W, strain asf1, active compounds read low 0.939 | locus YJL129C, strain trk1, active compounds read low 0.975 | locus YJL134W, strain LCB3, active compounds read low 1.01 | locus YJL154C, strain vps35, active compounds read low 0.978 | locus YJL164C, strain tpk1, active compounds read low 1.01 | locus YJL166W, strain qcr8, active compounds read low 0.987 | locus YJL168C, strain set2, active compounds read low 0.997 | locus YJL187C, strain SWE1 (second series), active compounds read low 0.974 | locus YJL187C, strain SWE1, active compounds read low 0.994 | locus YJR043C, strain POL32, active compounds read low 0.989
